Compound activity: PubChem BioAssay, several laboratories
Only some compounds are listed: those with a hit (about 0.66% of all), similar ones and a draw of the others.
mHtt clearance: compounds clearing mutant huntingtin protein; HeLa Exon1htt(103Q)mCFP, aggregate imaging; zero = plate's median compound well; inhibition, % at 1.5 µM; 47,000 compounds, 0.42% hits;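 active = inhibition of aggregate fluorescence above about 70%, also judged a hit by eye on the cell image, limit read from the data, passing the limit was not always enough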;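 note: cells exposed to compound for three days before fixation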
SKBR3 24h inh: SK-BR-3 proliferation inhibitors. AID 847. SK-BR-3 viability, CellTiter-Glo ATP luminescence, 24 h; stronger effect = lower value. viability, % at 10 µM. 41,000 compounds, 0.47% hits;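 active = viability at or below the median of all test compounds minus 3 SD, in both replicates if run twice, cut at about 45% in these data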;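 note: 100% = median untreated cell wells and 0% = median positive control drug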
Active calls of the source: *; i = inactive; . = not tested or not shown.

SMILES	mHtt clearance	SKBR3 24h inh
CC1CN(CC(=O)N2CCc3[nH]c4ccccc4c3C2)CC(C)O1 (centres undefined)	.	74.4
CCC(Sc1nnnn1-c1ccccc1)C(=O)NC(C)c1ccccc1 (centres undefined)	71.2*	94.6
O=C(Nc1nc2n(n1)C(c1ccc(Cl)cc1)CC(c1ccc(Cl)cc1)N2)c1ccco1 (centres undefined)	-12.9	80.5
O=C(COC(=O)CCCN1C(=O)c2ccccc2C1=O)Nc1ncc(Cl)cc1Cl	71.9*	.
Cc1ccc(CNC(=O)C2C3C=CC(C3)C2C(=O)O)cc1 (centres undefined)	-44.7	84.0
O=C(Cn1ccc2ccccc2c1=O)N1CCN(Cc2ccc3c(c2)OCO3)CC1	9.9	84.1
O=C1CC(NCc2ccccc2F)C(=O)N1c1ccccc1 (centres undefined)	.	39.2*
CCC(=O)Nc1c2c(nn1-c1ccc(F)cc1)CS(=O)C2 (centres undefined)	-23.4	.
COc1cccc(N2CCN(c3ncnc4c3[nH]c3ccc(F)cc34)CC2C)c1 (centres undefined)	.	5.7*
O=C(CSc1nnnn1-c1ccc2c(c1)OCCO2)Nc1nc2c(s1)CCCC2	76.9*	77.6
CCc1ccc(S(=O)(=O)NCc2cn3ccccc3n2)s1	.	85.7
c1ccc(N2CCOCC2)c(Nc2nc3ccccc3n3cnnc23)c1	-141.3	.
CCOc1ccccc1NS(=O)(=O)c1ccc(OC)c(OC)c1	.	73.5
CCCCN(C)S(=O)(=O)c1ccc(C(=O)Nc2nnc(CSC)o2)cc1	.	43.4*
CCOC(=O)CSc1nc(C)cc(=O)[nH]1	71.3*	97.8
O=C(COc1ccccc1)NC(Cc1c[nH]c2ccccc12)C(=O)O (centres undefined)	70.6*	.
CCn1nnc(-c2ccccc2NC(=O)c2ccc(-n3cnnn3)cc2)n1	4.6	89.7
O=C(CSc1nc2ccccc2c(=O)[nH]1)N1CCOCC1	.	24.0*
COc1ccc(C(CC(=O)O)NC(=O)c2ccco2)cc1OC (centres undefined)	51.5	96.3
N[C@H](Cc1c[nH]c2ccccc12)C(=O)O	.	94.1
CCN(CC)Cc1c(O)ccc2occ(C(=O)c3ccc(OC)cc3)c12	52.7	.
CCOc1ccc(Br)cc1C1NC(=O)c2c(sc3c2CCN(C)C3)N1 (centres undefined)	.	91.0
c1cc(C(c2nnnn2C2CCCCC2)N2CCN3CCCC3C2)ccn1 (centres undefined)	22.1	86.9
CN(C)c1ccc(-c2nnn(Cc3ccccc3Br)n2)cc1	29.7	66.1
COc1ccc(NC(=O)CNS(=O)(=O)c2cccs2)c(OC)c1	26.9	.
SMILES	mHtt clearance	SKBR3 24h inh
O=C(NCc1ccccc1)N[C@@H](Cc1c[nH]c2ccccc12)C(=O)O	.	111.5
Cc1cccc(N2CCN(C(=O)C(NS(=O)(=O)c3cccs3)c3ccccc3)CC2)c1C (centres undefined)	17.5	.
CCOc1cc(C2c3c(n[nH]c3C)C(=O)N2c2ccc(Br)cc2)ccc1O (centres undefined)	2.4	36.8*
Cc1cc(C)c(C)c(S(=O)(=O)NCc2ccc(C(=O)N3CCCCC3)cc2)c1C	17.3	.
O=C(CCCC(=O)N1CCCc2ccccc21)N1CCCc2ccccc21	-43.2	90.6
CCOC(=O)Cc1cc(=O)[nH]c(Nc2nc3ccccc3o2)n1	11.5	.
CCC(Sc1nnnn1-c1ccccc1)C(=O)Nc1nc2ccccc2s1 (centres undefined)	.	78.8
O=C(/C=C\Nc1cccc(F)c1)c1ccc2c(c1)OCO2	83.6*	.
O=C(CN1C(=O)c2ccccc2S1(=O)=O)N1CCN(Cc2ccc3c(c2)OCO3)CC1	32.2	39.7*
CCOC(=O)C1=C(C)N(CCO)C(=O)NC1c1cccc(O)c1 (centres undefined)	-12.1	79.2
O=C(CSc1nnc(-c2ccco2)n1Cc1ccco1)Nc1ccccc1	29.4	.
O=C(Cn1nnc(-c2ccccc2-n2cnnn2)n1)N1CCCCC1	-31.3	142.4
O=C(NC1CCCCC1)c1nc2c(nnn2Cc2ccccc2Cl)c(=O)[nH]1	73.7*	96.2
O=C(Nc1ccc(F)cc1)c1oc2ccccc2c1NC(=O)C1CCCC1	8.7	.
c1ccc(Nc2ncnc3c2oc2ccccc23)cc1	72.5*	103.1
O=C(Cn1nnc(-c2ccccc2Cl)n1)N1CCN(S(=O)(=O)c2ccc(Cl)cc2)CC1	76.3*	.
CC(=O)c1ccc(NC2CC(O)C(O)CO2)cc1 (centres undefined)	.	108.5
CCCNC(=O)c1[nH]c(C)c(C(C)=O)c1C	56.5	.
CC(C)CNC(=O)c1cc(-c2ccco2)on1	31.4	96.2
O=S1(=O)C=C(Sc2nnc(-c3ccccc3)o2)c2ccccc21	.	1.4*
O=C(NC1CCCCC1)N1CCCCCC1	.	94.0
Cc1cc(-c2[nH]nc3c2C(c2ccc(Cl)cc2)C(C#N)=C(N)O3)c(C)s1 (centres undefined)	9.5	.
CCOC(=O)c1c(O)c2ccccc2n(-c2ccccc2)c1=O	.	96.1
COC(=O)Cc1cc(=O)[nH]c(Nc2nc3ccccc3o2)n1	75.1*	89.0
Cc1ccc2nc(C(F)OC(F)(F)F)[nH]c2c1 (centres undefined)	72.6*	104.8
SMILES	mHtt clearance	SKBR3 24h inh
COc1cc(SC)ccc1C(=O)Nc1ccon1	73.3*	93.0
CCOC(=O)c1ccc(NCc2ccc(N(C)C)cc2)cc1	46.7	86.5
CCN(CC)Cc1c(O)ccc2c([N+](=O)[O-])c(C)n(-c3ccc(OC)cc3)c12	70.6*	.
CC(=O)c1c(C)[nH]c(C(=O)Nc2ccc(C)cn2)c1C	24.4	.
COc1cc(-c2nn3c(-c4cccnc4)nnc3s2)cc(OC)c1OC	.	100.7
C=CCOC(=O)C1=C(C)N(C)C(=O)NC1c1cc2c(cc1Br)OCO2 (centres undefined)	.	79.7
CCOc1ccc(N2C(=O)CC(NCc3ccc(F)cc3)C2=O)cc1 (centres undefined)	53.0	87.7
Cc1cc(Cl)ccc1OCC(=O)N1C(C)CCCC1C (centres undefined)	21.1	87.5
COc1cccc(-n2nnnc2SCC(=O)Nc2nc3c(s2)CCCC3)c1	-8.6	.
CCCCN(CCCC)S(=O)(=O)c1ccc(C(=O)Nc2nnc(COC)o2)cc1	.	56.5
CCN(CCCNC(=O)c1cn(CC)c2ccc(S(=O)(=O)N(C)C)cc2c1=O)c1cccc(C)c1	4.3	.
O=c1cc(CO)oc(CN2CCN(c3ccccc3F)CC2)c1O	.	89.4
CSc1ccc2nnc(-c3cccc(F)c3)n2n1	10.7	.
CCN(CC)c1ccc2cc(-c3nc4ccccc4[nH]3)c(=O)oc2c1	-10.7	41.5*
COC(=O)NNC(=S)Nc1cc(OC)ccc1OC	24.3	.
CCN(CC)c1ccc2cc(-c3nc4ccccc4n3C)c(=O)oc2c1	i	.
COc1ccc(C2CC(c3ccc(Cl)cc3)Nc3nc(NC(=O)c4ccco4)nn32)cc1 (centres undefined)	74.7*	82.7
CCCCC(O)(C(NC=O)C(=O)OC)C(F)(F)F (centres undefined)	44.8	116.4
COC(=O)c1[nH]c2ccc(C)cc2c1NS(=O)(=O)c1ccc(F)cc1	.	37.9*
COc1ccccc1N1CCN(C(=O)CSc2nc(-c3ccccc3)cc(=O)[nH]2)CC1	.	116.4
O=C(COc1ccccc1)Nc1ccc(S(=O)(=O)N2CCOCC2)cc1	-43.5	.
CC1CC(C)(C)Nc2ccc(OC(=O)c3ccco3)cc21 (centres undefined)	15.6	19.8*
CC(Cc1c[nH]c2ccccc12)NC(=O)C1CCCNC1=O (centres undefined)	87.0*	96.5
c1ccc2[nH]c(SN3CCOCC3)nc2c1	.	114.5
COc1ccc(OC)c(NC(=O)CSc2nc3c(c(=O)n(C)c(=O)n3C)n2C)c1	18.5	67.6
